Test results taken from PubChem BioAssay (NCATS).
Results filed as inconclusive are left out. Active and inactive are the calls of the source. Unless noted, calls follow the shape of the dose curve; as a rule, active = well fitted curve in the direction sought with a large enough effect; inconclusive = small, poorly fitted or top-dose-only effect, or another doubt; inactive = no such curve, though single readings can be large; an effect the other way counts as inactive or inconclusive.

Tests used:
[1] = Validation of Assay for Modulators of Lamin A Splicing (AID 1459; active = well fitted curve in the direction sought with a large enough effect in the signal ratio; the % refers to the signal ratio;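 also: cells exposed to compound for two days before reading; 0% is about no effect; ratio rise marks activators and ratio drop marks inhibitors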)
Method in brief: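 Readout: ratio of GFP (500-530 nm) to RFP (575-640 nm) total object intensity by 488 nm laser-scanning cytometry after 48 hrs. Cells were HeLa S3 clones carrying lamin A-EGFP minigene plus DsRed2 viability reporter; vehicle 0.5% DMSO final.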

[2] = biological target: DNA repair nuclease/redox regulator APEX1 (Homo sapiens) (UniProt P27695); assay: qHTS Validation Assay for Inhibitors of the Human Apurinic/apyrimidinic Endonuclease 1 (APE1) (AID 1705;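 also: TAMRA fluorescence gain over two minutes as APE1 cuts a quenched THF abasic duplex; % is scaled to controls: 0 for no effect and ±100 for the full control effect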)
Method in brief: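 Read-out: TAMRA fluorescence (525 nm ex, 598 nm em) from cleavage of a quenched THF abasic-site duplex, 50 nM final; activity taken as intensity change between third and first of three reads 60 s apart.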

[3] = Counterscreen for APE1 Inhibitors: Fluorescent Dye Displacement Validation Assay (AID 1707);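 also: plate controls were ThO with dsDNA and no compound for no effect and ThO without dsDNA for full effect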
Method in brief: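 Compounds are scored by their ability to displace Thiazole Orange (250 nM) from a 50 nM TAMRA-tagged duplex bearing a tetrahydrofuran abasic site. Buffer is 50 mM Tris-HCl pH7.5, 50mM NaCl, 2 mM MgCl2, 0.01% Tween-20.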

[4] = biological target: Endonuclease 4 (Escherichia coli (strain K12)) (UniProt P0A6C1); assay: Counterscreen for APE1 Inhibitors: qHTS Validation Assay for Inhibitors of Endonuclease IV (AID 1708); also: % is scaled to controls: 0 for no effect and ±100 for the full control effect
Method in brief: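 Enzymatic AP-site incision assay using a double-stranded THF substrate labelled with TAMRA and BHQ-2; released fluorescence signals activity. Enzyme 2 nM, substrate 50 nM, 15 min compound preincubation.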

[5] = qHTS for differential inhibitors of proliferation of Plasmodium falciparum line D10 (AID 1877);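 also: parasites grown with compound for 72 h before DNA staining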; also: potency is read from the fitted curve at half-maximal effect;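 as to activity change, negative = inhibition: plate controls were vehicle wells for no effect and reference inhibitor wells for full effect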
[6] = Validation screen for small molecules that induce DNA re-replication in MCF 10A normal breast cells (AID 463097); also: 0% is about no effect; nearly all actives have a fitted effect of over 60% in size
Method in brief: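 250 MCF 10A cells/well; compound pin-transferred; 48 hr, 37 C, 5% CO2; Hoechst 40 min; imaged 405/500-530 nm. Hits = more high-intensity nuclei.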

[7] = Quantitative high throughput screen for delayed death inhibitors of the malarial parasite plastid, 96 hour incubation (AID 488745); also: nearly all actives have a fitted effect of over 70% in size; also: potency is read from the fitted curve at half-maximal effect;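 as to activity change, negative = inhibition: luciferase-expressing P. falciparum in erythrocytes at 2% hematocrit and 0.1% parasitemia; % is scaled to controls: 0 for no effect and ±100 for the full control effect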
Method in brief: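 Growth of reporter-bearing P. falciparum in red cells is measured after 96 h with compound, covering two erythrocytic cycles. Luminescence from the integrated luciferase serves as the growth signal.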

[8] = Quantitative high throughput screen for delayed death inhibitors of the malarial parasite plastid, 48 hour incubation (AID 488752); also: nearly all actives have a fitted effect of over 65% in size; also: potency is read from the fitted curve at half-maximal effect
Method in brief: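 One parasite generation (48 h, 37 C, 5% CO2) of luciferase-reporter P. falciparum in erythrocytes is run with test compound; decreased luminescence indicates inhibited growth.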

[9] = biological target: M-phase phosphoprotein 8 (Homo sapiens) (UniProt Q99549); assay: qHTS Validation Assay for Inhibitors for MPP8 Chromodomain Interactions with Methylated Histone Tails (AID 488949); also: nearly all actives have a fitted effect of over 55% in size; also: potency is read from the fitted curve at half-maximal effect
Method in brief: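 AlphaScreen read-out: streptavidin donor and nickel chelate acceptor beads (final 10 ug/mL), 30 min in the dark at RT. Complex of 50 nM MPP8 and 50 nM b-H3(1-18)K9me3 peptide had been exposed to compounds for 30 min beforehand.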

[10] = biological target: Transient receptor potential cation channel subfamily V member 1 (Homo sapiens) (UniProt Q8NER1); assay: HTS Assay for Compounds that Act as Enhancers of the Vanilloid Receptor 1 (AID 488979); also: 0% is about no effect
Method in brief: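 Calcium influx kinetics via Fluo-8 (480/520 nm) in TRPV1-expressing cells, 2000/well cultured overnight at 35.5C. Compound-alone read 3 min (agonist phase), followed by EC20 capsaicin challenge for 2 min (enhancer phase).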

[11] = biological target: Thyrotropin receptor (Homo sapiens) (UniProt P16473); assay: qHTS Assay for Antagonists of the Thyroid Stimulating Hormone Receptor (AID 488980); also: 0% is about no effect
Method in brief: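 TSHR-HEK293 cells; 70 uM RO 20-1724 PDE inhibitor; compound + EC80 TSH (4 nM final); anti-cAMP cryptate antibody/cAMP-d2 in lysis buffer, 30 min RT; HTRF 665/620 nm read.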

[12] = biological target: Thyrotropin-releasing hormone receptor (Homo sapiens) (UniProt P34981); assay: qHTS for Small Molecule Agonists and Allosteric Enhancers of Human TRH Receptor: Validation Screen for Agonists (AID 493127;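 active = calcium activation more than 3 SD above the typical response in the agonist read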;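 also: intracellular calcium rise by fluo-8 fluorescence before TRH EC20 addition; 0% is about no effect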); conditions: TRH receptor agonist cell assay; at 2 µM; stronger effect = higher value
Method in brief: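 Gq-coupled calcium mobilization in TRHR cells after compound addition, monitored kinetically with fluo-8 dye on an FDSS reader.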

[13] = biological target: Galactokinase (Homo sapiens) (UniProt P51570); assay: qHTS Validation Assay for Inhibitors of Human Galactokinase (GALK) (AID 493189); also: 0% is about no effect
Method in brief: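 Luminescence from leftover ATP (Kinase-Glo Plus, 10 min) served as read-out after a 1 h room-temperature reaction of 5 nM GALK, 100 uM galactose and 35 uM ATP at pH8.0.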

[14] = Validation screen for small molecules that induce DNA re-replication in SW480 colon adenocarcinoma cells (AID 504364); also: 0% is about no effect
Method in brief: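 Cells are treated 48 hr with test compound, stained 40 min with Hoechst at 37 C, and scanned for nuclear fluorescence; compounds inducing re-replication increase nuclei with elevated intensity.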

[15] = qHTS for differential inhibitors of proliferation of Plasmodium falciparum line 3D7 (AID 1876); also: potency is read from the fitted curve at half-maximal effect
[16] = qHTS for differential inhibitors of proliferation of Plasmodium falciparum line Dd2 (AID 1882); conditions: Potency: Plasmodium falciparum Dd2 proliferation inhibition; also: nearly all actives have a fitted effect of over 65% in size; also: potency is read from the fitted curve at half-maximal effect;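 as to activity change, negative = inhibition: compound exposure of 72 h on infected erythrocytes; plate controls were DMSO vehicle for no effect and 0.29 µM artemisinin for full effect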
Method in brief: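 SYBR Green I DNA fluorescence read-out, ex 485/em 535 nm. Signals were normalized to 0.29 uM artemisinin and DMSO wells, then corrected using vehicle-only plates flanking each stack. Parasite growth ran 72 h in erythrocytes before lysis.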

[17] = biological target: Ferritin light chain (Equus caballus) (UniProt P02791); assay: qHTS Validation Assay for Identification of Novel General Anesthetics (AID 2323); also: % is scaled to controls: 0 for no effect and ±100 for the full control effect
Method in brief: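 10 uM horse-spleen apoferritin + 1-AMA (50% saturated, PBS); cpd pin-transferred, 10 min RT. Ex 380/Em 535 nm endpoint. Activity normalized between free 1-AMA and 1-AMA/apoferritin; 4-parameter Hill fit of concentration-response.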

[18] = qHTS for differential inhibitors of proliferation of Plasmodium falciparum line HB3 (AID 1886); conditions: Potency: Plasmodium falciparum HB3 proliferation inhibition;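 also: parasites grown with compound for 72 h before SYBR Green readout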; also: potency is read from the fitted curve at half-maximal effect;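 as to activity change, negative = inhibition: plate controls were vehicle for no effect and reference inhibitor for full effect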
[19] = biological target: Voltage-gated inwardly rectifying potassium channel KCNH2 (Homo sapiens) (UniProt Q12809); assay: qHTS Assay for Small Molecule Inhibitors of the Human hERG Channel Activity (AID 588834);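 also: lower thallium flux fluorescence means stronger hERG block; nearly all actives have a fitted effect of over 50% in size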; also: potency is read from the fitted curve at half-maximal effect
Method in brief: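 Concentration-response qHTS measuring drop in thallium-sensitive dye signal. U2OS cells carrying BacMam hERG; compound exposure ~10 min, then stimulation buffer and 2 min read at 1 sec intervals.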

[20] = qHTS Assay for Lipid Storage Modulators (AID 1519; calls by dose curve); conditions: Drosophila S3 cells, BODIPY lipid droplet/cell ratio, laser cytometry, cells loaded with oleic acid
Method in brief: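 Cells seeded at 5,000 per well were treated with compounds over a concentration series and loaded with oleic acid (400 uM, as added). Lipid droplet fluorescence (488 nm excitation, 500-530 nm channel) was read by laser-scanning cytometry and normalized to 20 uM Triacsin C.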

Chain of M-phase phosphoprotein 8 (Homo sapiens) (Q99549 whole entry, looked up): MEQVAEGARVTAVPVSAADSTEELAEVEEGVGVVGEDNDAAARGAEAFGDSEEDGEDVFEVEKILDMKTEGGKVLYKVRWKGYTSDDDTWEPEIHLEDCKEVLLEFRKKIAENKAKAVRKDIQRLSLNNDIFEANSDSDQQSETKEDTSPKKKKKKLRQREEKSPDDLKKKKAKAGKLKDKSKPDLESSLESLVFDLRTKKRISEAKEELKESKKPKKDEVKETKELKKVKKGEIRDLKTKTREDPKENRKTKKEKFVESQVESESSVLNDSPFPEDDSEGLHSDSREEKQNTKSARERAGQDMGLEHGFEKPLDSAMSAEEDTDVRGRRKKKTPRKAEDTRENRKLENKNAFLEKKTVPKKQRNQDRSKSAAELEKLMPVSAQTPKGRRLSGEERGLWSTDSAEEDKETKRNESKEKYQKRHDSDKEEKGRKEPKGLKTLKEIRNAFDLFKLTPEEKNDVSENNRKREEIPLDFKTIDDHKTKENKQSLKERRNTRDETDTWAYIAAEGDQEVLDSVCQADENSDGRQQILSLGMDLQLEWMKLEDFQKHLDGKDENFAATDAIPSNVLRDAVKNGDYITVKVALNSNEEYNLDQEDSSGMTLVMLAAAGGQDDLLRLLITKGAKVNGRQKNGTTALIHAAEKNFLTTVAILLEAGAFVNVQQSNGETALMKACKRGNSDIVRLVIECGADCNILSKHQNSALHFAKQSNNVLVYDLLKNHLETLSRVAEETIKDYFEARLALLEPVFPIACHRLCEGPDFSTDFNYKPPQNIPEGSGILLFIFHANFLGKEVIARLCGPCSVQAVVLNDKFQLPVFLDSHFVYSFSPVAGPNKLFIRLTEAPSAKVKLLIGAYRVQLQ
Chain of Voltage-gated inwardly rectifying potassium channel KCNH2 (Homo sapiens) (Q12809 whole entry, looked up): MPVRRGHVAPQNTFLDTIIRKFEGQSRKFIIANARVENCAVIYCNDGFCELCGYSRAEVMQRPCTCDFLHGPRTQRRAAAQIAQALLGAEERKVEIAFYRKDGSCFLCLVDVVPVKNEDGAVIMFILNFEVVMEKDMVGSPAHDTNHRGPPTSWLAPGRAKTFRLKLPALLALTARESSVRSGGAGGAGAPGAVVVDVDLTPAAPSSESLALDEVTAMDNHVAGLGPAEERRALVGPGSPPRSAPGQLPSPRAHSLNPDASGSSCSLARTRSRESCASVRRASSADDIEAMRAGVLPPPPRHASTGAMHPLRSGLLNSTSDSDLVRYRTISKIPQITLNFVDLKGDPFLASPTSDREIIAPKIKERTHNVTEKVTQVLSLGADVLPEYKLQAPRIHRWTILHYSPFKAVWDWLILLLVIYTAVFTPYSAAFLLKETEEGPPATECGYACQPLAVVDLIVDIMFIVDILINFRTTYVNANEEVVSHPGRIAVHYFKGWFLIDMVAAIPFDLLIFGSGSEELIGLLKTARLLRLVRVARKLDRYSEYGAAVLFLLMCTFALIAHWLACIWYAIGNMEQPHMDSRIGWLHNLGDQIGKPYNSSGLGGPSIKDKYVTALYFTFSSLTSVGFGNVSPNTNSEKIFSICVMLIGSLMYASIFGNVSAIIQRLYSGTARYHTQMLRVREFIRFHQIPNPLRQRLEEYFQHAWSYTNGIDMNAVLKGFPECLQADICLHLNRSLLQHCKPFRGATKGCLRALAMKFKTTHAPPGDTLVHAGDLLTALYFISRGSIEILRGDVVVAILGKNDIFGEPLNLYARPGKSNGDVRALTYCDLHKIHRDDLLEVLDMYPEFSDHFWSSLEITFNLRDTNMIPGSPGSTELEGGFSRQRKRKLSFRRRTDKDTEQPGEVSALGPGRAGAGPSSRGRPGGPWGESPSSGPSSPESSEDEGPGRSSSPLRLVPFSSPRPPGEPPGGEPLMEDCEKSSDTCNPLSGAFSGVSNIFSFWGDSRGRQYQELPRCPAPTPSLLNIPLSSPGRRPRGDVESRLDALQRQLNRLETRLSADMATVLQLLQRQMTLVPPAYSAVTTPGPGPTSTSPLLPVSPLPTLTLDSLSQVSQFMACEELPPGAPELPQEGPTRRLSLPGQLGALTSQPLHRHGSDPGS
Chain of Thyrotropin-releasing hormone receptor (Homo sapiens) (P34981 whole entry, looked up): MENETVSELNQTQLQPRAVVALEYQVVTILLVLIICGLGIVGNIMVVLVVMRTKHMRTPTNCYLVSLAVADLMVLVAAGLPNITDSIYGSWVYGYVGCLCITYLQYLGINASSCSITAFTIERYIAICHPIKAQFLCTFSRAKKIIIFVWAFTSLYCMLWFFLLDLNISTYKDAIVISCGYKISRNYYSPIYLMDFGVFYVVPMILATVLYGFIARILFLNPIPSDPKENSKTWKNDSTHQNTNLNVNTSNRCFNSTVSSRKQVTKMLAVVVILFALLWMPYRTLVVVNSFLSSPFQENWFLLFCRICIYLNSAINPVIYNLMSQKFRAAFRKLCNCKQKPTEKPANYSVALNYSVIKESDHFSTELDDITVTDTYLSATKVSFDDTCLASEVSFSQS
Chain of Transient receptor potential cation channel subfamily V member 1 (Homo sapiens) (Q8NER1 whole entry, looked up): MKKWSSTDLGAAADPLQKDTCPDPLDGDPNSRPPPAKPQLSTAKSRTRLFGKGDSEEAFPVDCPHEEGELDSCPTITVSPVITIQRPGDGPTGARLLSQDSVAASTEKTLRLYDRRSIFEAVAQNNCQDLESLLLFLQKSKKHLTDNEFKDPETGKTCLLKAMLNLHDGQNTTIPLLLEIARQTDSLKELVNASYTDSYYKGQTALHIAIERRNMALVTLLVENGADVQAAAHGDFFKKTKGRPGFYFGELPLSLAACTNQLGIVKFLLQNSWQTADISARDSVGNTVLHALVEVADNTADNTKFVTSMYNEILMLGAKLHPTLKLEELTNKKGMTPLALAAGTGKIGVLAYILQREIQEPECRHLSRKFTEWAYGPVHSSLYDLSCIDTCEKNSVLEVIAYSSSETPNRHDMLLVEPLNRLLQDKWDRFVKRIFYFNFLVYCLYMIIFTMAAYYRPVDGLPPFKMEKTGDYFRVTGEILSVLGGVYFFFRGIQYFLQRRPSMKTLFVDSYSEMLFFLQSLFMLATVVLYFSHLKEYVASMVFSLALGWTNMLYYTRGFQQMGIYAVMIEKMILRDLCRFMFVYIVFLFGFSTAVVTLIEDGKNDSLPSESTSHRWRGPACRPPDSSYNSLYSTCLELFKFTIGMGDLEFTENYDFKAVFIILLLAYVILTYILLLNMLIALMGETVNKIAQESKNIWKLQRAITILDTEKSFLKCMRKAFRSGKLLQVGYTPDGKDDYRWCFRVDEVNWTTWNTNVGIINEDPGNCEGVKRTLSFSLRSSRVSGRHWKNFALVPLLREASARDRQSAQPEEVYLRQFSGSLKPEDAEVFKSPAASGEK
Chain of Ferritin light chain (Equus caballus) (P02791 2-175 limits assumed): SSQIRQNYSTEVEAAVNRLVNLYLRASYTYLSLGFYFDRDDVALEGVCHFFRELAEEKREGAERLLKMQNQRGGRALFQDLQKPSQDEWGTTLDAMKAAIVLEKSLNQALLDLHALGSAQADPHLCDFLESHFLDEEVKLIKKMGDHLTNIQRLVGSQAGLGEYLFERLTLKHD
Chain of Thyrotropin receptor (Homo sapiens) (P16473 whole entry, looked up): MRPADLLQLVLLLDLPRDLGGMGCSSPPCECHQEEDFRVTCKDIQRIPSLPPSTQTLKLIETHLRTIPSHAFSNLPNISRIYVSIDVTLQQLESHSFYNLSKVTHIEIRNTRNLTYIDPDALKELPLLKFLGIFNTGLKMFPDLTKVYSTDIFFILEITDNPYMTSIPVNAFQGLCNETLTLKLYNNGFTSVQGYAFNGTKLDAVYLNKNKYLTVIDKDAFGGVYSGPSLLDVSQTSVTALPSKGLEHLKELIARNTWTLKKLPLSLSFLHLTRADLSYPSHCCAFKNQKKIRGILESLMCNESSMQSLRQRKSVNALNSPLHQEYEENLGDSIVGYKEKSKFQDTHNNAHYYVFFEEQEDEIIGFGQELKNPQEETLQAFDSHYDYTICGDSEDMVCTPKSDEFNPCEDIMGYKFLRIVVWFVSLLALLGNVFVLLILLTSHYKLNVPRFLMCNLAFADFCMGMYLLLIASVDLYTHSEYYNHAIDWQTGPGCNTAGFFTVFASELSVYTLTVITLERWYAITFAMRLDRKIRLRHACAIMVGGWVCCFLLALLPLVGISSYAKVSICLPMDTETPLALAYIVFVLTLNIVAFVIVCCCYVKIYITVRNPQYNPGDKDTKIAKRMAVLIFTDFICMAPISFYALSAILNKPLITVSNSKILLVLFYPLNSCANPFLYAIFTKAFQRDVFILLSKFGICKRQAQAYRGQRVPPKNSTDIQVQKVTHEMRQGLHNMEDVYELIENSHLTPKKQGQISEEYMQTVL
Chain of DNA repair nuclease/redox regulator APEX1 (Homo sapiens) (P27695 whole entry, looked up): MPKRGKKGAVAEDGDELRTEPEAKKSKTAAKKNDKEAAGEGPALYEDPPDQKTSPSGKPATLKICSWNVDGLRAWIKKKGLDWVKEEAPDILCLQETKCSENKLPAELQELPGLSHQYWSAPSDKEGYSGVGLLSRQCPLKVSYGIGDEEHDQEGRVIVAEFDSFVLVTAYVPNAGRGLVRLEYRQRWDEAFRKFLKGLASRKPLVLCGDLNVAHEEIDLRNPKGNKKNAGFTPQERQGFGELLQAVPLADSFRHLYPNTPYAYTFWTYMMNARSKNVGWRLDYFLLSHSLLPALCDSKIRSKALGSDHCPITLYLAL
Chain of Galactokinase (Homo sapiens) (P51570 whole entry, looked up): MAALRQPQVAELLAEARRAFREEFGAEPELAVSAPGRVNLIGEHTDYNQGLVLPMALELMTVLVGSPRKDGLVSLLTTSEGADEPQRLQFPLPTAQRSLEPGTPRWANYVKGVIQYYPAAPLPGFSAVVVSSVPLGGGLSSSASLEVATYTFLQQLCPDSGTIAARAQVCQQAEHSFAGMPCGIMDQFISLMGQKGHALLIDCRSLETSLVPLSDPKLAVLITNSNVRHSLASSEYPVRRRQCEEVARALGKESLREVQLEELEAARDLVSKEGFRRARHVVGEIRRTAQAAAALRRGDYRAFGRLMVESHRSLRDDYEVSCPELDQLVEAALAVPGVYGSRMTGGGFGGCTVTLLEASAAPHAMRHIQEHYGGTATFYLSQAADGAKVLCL

O=[N+]([O-])c1ccc(CSc2ncnc3c2ncn3[C@@H]2O[C@H](CO)[C@H](O)[C@H]2O)cc1
inactive: outcome [1] | Potency [2] | Potency [3] | outcome [4] | Potency [5] | outcome [6] | Potency [7] | Potency [8] | Potency [9] | outcome [10] | outcome [11] | activation [12] 0.688% | outcome [13] | outcome [14]

Nc1nc2c(nc(Br)n2C2O[C@H]3COP(=O)(O)O[C@@H]3C2O)c(=O)[nH]1 (stereo partly drawn)
active: Potency [15] 10 µM | Potency [16] 7.94 µM | Potency [8] 10.4 µM
inactive: outcome [1] | Potency [2] | Potency [3] | outcome [4] | outcome [17] | outcome [6] | Potency [9] | outcome [10] | outcome [11] | activation [12] 0.812% | outcome [13] | outcome [14]

COc1ccc(CCNC[C@@H](O)c2ccc(O)cc2)cc1OC
inactive: outcome [1] | Potency [2] | Potency [3] | outcome [4] | Potency [15] | Potency [5] | Potency [16] | Potency [18] | outcome [17] | outcome [6] | Potency [7] | Potency [8] | Potency [9] | outcome [10] | outcome [11] | outcome [13] | outcome [14]

Nc1ncnc2c1ncn2[C@@H]1O[C@H](CO)[C@H](O)[C@H]1O
inactive: outcome [1] | Potency [2] | Potency [3] | outcome [4] | Potency [15] | Potency [5] | Potency [16] | Potency [18] | outcome [17] | outcome [6] | Potency [7] | Potency [8] | Potency [9] | outcome [10] | outcome [11] | activation [12] 1.5% | outcome [13] | outcome [14]

CC(=O)NCCc1ccc(O)c(O)c1
inactive: outcome [1] | Potency [2] | Potency [3] | outcome [4] | Potency [16] | outcome [17] | outcome [6] | Potency [7] | Potency [8] | outcome [10] | outcome [11] | activation [12] 0.75% | outcome [13] | outcome [14] | Potency [19]

C[C@H]1CC2[C@@H]3CCC4=CC(=O)C=C[C@]4(C)[C@@]3(Cl)[C@@H](O)C[C@]2(C)[C@@]1(O)C(=O)CO (stereo partly drawn)
inactive: outcome [1] | Potency [2] | Potency [3] | outcome [4] | Potency [15] | Potency [5] | Potency [16] | outcome [17] | outcome [6] | Potency [7] | Potency [8] | Potency [9] | outcome [10] | outcome [11] | activation [12] 0.25% | outcome [13] | outcome [14] | Potency [19]

CCCCC#Cc1nc(N)c2ncn([C@@H]3O[C@H](C(=O)NCC)[C@@H](O)[C@H]3O)c2n1
inactive: outcome [1] | Potency [2] | Potency [3] | outcome [17] | outcome [6] | Potency [9] | outcome [10] | outcome [11] | activation [12] -0.438% | outcome [13] | outcome [14] | Potency [19]
active: Potency [15] 8.91 µM | Potency [18] 11.2 µM | Potency [7] 13.1 µM

CC(C)CN(C)c1nc(N)c(C(=O)N=C(N)N)nc1Cl
active: Potency [15] 3.98 µM | Potency [5] 7.08 µM | Potency [18] 8.91 µM | Potency [7] 8.28 µM | Potency [8] 10.4 µM | Potency [9] 44.7 µM | Potency [19] 2 µM
inactive: outcome [1] | Potency [2] | Potency [3] | outcome [11] | activation [12] 0.812% | outcome [13]

C[C@H](Cc1ccccc1)Nc1ncnc2c1ncn2[C@@H]1O[C@H](CO)[C@H](O)[C@H]1O
inactive: outcome [1] | Potency [2] | Potency [3] | outcome [4] | Potency [15] | Potency [5] | Potency [16] | Potency [18] | outcome [17] | outcome [6] | Potency [7] | Potency [9] | outcome [10] | outcome [11] | activation [12] -2.69% | outcome [13] | outcome [14] | Potency [19]

CN1C2CCC1CC(NC(=O)c1nn(C)c3ccccc13)C2 (stereo not drawn)
inactive: outcome [1] | Potency [2] | Potency [3] | outcome [4] | Potency [15] | Potency [5] | Potency [16] | Potency [18] | outcome [6] | Potency [8] | Potency [9] | outcome [10] | outcome [11] | activation [12] 0.75% | outcome [13] | outcome [14] | Potency [19]

CSc1nc(N)c2ncn([C@@H]3O[C@H](COP(=O)(O)OP(=O)(O)OP(=O)(O)O)[C@H](O)[C@H]3O)c2n1
active: Potency [5] 12.6 µM
inactive: outcome [1] | Potency [2] | Potency [3] | outcome [4] | Potency [16] | outcome [17] | outcome [6] | Potency [7] | Potency [8] | Potency [9] | outcome [10] | outcome [11] | activation [12] 24.8% | outcome [13] | outcome [14] | Potency [19]

CSc1nc(N)c2ncn([C@@H]3O[C@H](COP(=O)(O)OP(=O)(O)O)[C@H](O)[C@H]3O)c2n1
inactive: outcome [1] | Potency [2] | Potency [3] | Potency [15] | Potency [5] | Potency [16] | Potency [18] | outcome [17] | outcome [6] | Potency [7] | Potency [8] | Potency [9] | outcome [10] | outcome [11] | activation [12] 17.3% | outcome [13] | outcome [14] | Potency [19]

NC[C@@H](O)c1ccc(O)c(O)c1
inactive: activity change, negative = inhibition ([20]; at 57.5 µM (top of the series)) 7.77%
16.7%: max response ([20]; measured here: lipid channel max response)
7.41%: max response ([20]; measured here: cell count channel max response)
